{"source": "PubChem BioAssay (NCATS)", "note": "Calls of active or inactive are those of the source. Where a call stands in place of a potency, no number is given. Calls follow the shape of the dose curve; as a rule, active = well fitted inhibition curve with a large enough effect; inconclusive = small, poorly fitted or top-dose-only effect; inactive = no such curve, though single readings can be large or run the other way."}
{"experiment": "qHTS assay for measurement of the activity of small molecule inhibitors on Zika virus induced Caspase-3 activity in human astrocytoma cells (AID 1224859); also: potency is read from the fitted curve at half-maximal effect", "details": "SNB-19 ZIKV-induced caspase-3/7, luminescence, 6 h; series mostly up to 45.7 µM", "source_text": "National Center for Advancing Translational Sciences [NCATS]\nJohns Hopkins University School of Medicine\nIncrease in the Caspase-3 activity indicates an activation of apoptosis cell death pathway caused by Zika virus infection in certain types of neuronal cells including human neural progenitor cells (hNPCs), astrocytes, and astrocytoma cell line (SNB-19). This cell-based caspase-3 activity assay measures the increased caspase-3 activity in the astrocytoma cell line (SNB-19) after a 6-hour Zika virus infection with a luminescence readout. A decrease in the luminescence signal in this assay by small molecule treatment indicates an inhibitory effect of that small molecule on the Zika virus induced caspase-3 activity that may correlate with its effect on reduction of Zika virus caused cell death.\nThe medium for SNB-19 cells is composed of RPMI 1640 (ATCC, Cat.# 30-2001), 10% fetal bovine serum (FBS) (GE healthcare Life Sciences, Cat.# SH30071.03), and 1% Pen/Strep (Gibco, Cat.# 15140-122). A Caspase-Glo 3/7 assay kit (catalog number G8092; Promega, Madison, WI) was used to detect caspase-3 activity induced by Zika virus infection in human cells. The reagent mixture was reconstituted as described in the protocol from the manufacturer. Polystyrene tissue culture treated and PDL coated white plates were obtained from Greiner Bio-One (Monroe, NC). Cells were seeded in 384- or 1536-well assay plates and cultured at 37 C with 5% CO2 for 16 to 20 hours. The typical cell seeding density in the 1536-well plate assay is 250 cells/well in 3ul medium for SNB-19 cells in tissue culture treated plates. Compounds were added to cells and incubated for one hour before addition of ZIKV solution to cells (2 FFU/cell). After incubation at 37 C with 5% CO2 for 6 hours, the reagent mixture of Caspase-Glo 3/7 assay kit was added to each well, followed by incubation at room temperature for 30 minutes. The luminescence intensity of the assay plates was measured using a ViewLux plate reader (PerkinElmer). Data were normalized by using the cell-containing wells without ZIKV as a negative control (0% induction of caspase 3/7 activity) and wells containing ZIKV infected cells (Caspase-3 activity induced) as a positive control (100% induction of caspase 3 activity). The percentage inhibitions of the increased Caspase-3 activity by small molecule inhibitors were then calculated."}
{"molecule": "CCCCCCCCCCCCCCCC(=O)OC(CC(=O)O)C[N+](C)(C)C", "note": "(stereo not given)", "Potency": "inactive"}
{"molecule": "Cc1nc2sccn2c(=O)c1CCN1CCC(=C(c2ccccc2)c2ccc(F)cc2)CC1", "Potency": "inactive"}
{"molecule": "O=C(c1cc(O)c(O)c([N+](=O)[O-])c1)c1ccccc1F", "Potency": "inactive"}
{"molecule": "NC(=O)C(=O)O", "Potency": "inactive"}
{"molecule": "COc1ccc(NC(=O)/C=C/c2ccc(Cl)cc2)cc1", "Potency": "5.62 µM (active)"}
{"molecule": "C=CC(=O)c1ccc(CCCCCC)cc1", "Potency": "inactive"}
{"molecule": "CCCn1c(=O)c2[nH]c(-c3ccc(OCC(=O)NCCN)cc3)nc2n(CCC)c1=O", "Potency": "inactive"}
{"molecule": "Nc1ncnc2c1ncn2[C@@H]1O[C@H](COP(=O)(O)CP(=O)(O)OP(=O)(O)O)[C@@H](O)[C@H]1O", "Potency": "inactive"}
{"molecule": "COc1ccc(-c2cc(=S)ss2)cc1", "Potency": "inactive"}
{"molecule": "O=C(OCc1ccccc1)c1ccccc1", "Potency": "inactive"}
{"molecule": "CCOC(=O)C1=C(C)NC(C)=C(C(=O)OCC)C1c1c(F)c(F)c(F)c(F)c1F", "Potency": "inactive"}
{"molecule": "Nc1ncnc2c1ncn2[C@@H]1O[C@H](COP(=O)(O)OP(=O)(O)OP(=O)(O)OP(=O)(O)OC[C@@H]2O[C@H](n3cnc4c(N)ncnc43)[C@@H](O)[C@H]2O)[C@@H](O)[C@H]1O", "Potency": "inactive"}
{"molecule": "C=CC(C)=C[C@@]1(C)SC(=O)C(C)=C1O", "Potency": "inactive"}
{"molecule": "c1ccc2sc(SSc3nc4ccccc4s3)nc2c1", "Potency": "inactive"}
{"molecule": "O=C(/C=C/c1ccc(O)cc1)c1ccc(O)cc1O", "Potency": "1.26 µM (active)"}
{"molecule": "N=C(N)SCCc1ccc(CCSC(=N)N)cc1", "Potency": "inactive"}
{"molecule": "NCCNC(=O)c1ncsc1-c1cccc(F)c1", "Potency": "inactive"}
{"molecule": "CSc1nc(N)c2ncn([C@@H]3O[C@H](COP(=O)(O)OP(=O)(O)OP(=O)(O)O)[C@@H](O)[C@H]3O)c2n1", "Potency": "inactive"}
{"molecule": "O=C1C(SCCO)=C(SCCO)C(=O)c2ccccc21", "Potency": "inactive"}
{"molecule": "CCCCCCCCCCCCCCCCCCNC(=O)OCC(COP(=O)([O-])OCC[n+]1ccsc1)OC", "note": "(stereo not given)", "Potency": "inactive"}
{"molecule": "OC[C@H]1O[C@@H](n2cnc3c(NC4CCCC4)ncnc32)[C@H](O)[C@@H]1O", "Potency": "inactive"}
{"molecule": "O=C(O)c1ccccc1Nc1cccc(C(F)(F)F)c1", "Potency": "inactive"}
{"molecule": "COc1cc(C(O)CO)ccc1OS(=O)(=O)O", "note": "(stereo not given)", "Potency": "inactive"}
{"molecule": "CCCCCCCCCCCCOCCO", "Potency": "inactive"}
{"molecule": "O=C1/C(=C/c2ccsc2)CC/C1=C\\c1cccs1", "Potency": "inactive"}
{"molecule": "Oc1cc2c(cc1O)CN(C(=S)NCCc1ccc(Cl)cc1)CCC2", "Potency": "inactive"}
{"molecule": "C[C@@H](CN1CCC(Cc2ccccc2)CC1)[C@@H](O)c1ccc(O)cc1", "Potency": "inactive"}
{"molecule": "C[C@@H](NC(=O)/C(C#N)=C/c1ccc(O)c(O)c1)c1ccccc1", "Potency": "inactive"}
{"molecule": "Cc1ccc(C(=O)c2ccc(CC(=O)O)n2C)cc1", "Potency": "inactive"}
{"molecule": "O=C(O)CCCC[C@@H]1CCSS1", "Potency": "inactive"}
{"molecule": "O=c1[nH]c2cc([N+](=O)[O-])c([N+](=O)[O-])cc2[nH]c1=O", "Potency": "inactive"}
{"molecule": "CCCCCCCCCCCCCCCCCC(=O)NCC(COP(=O)([O-])OCC[N+](C)(C)C)OCC", "note": "(stereo not given)", "Potency": "inactive"}
{"molecule": "N#C/C(=C\\c1ccc(O)c(O)c1)C(=O)c1ccc(O)c(O)c1", "Potency": "inactive"}
{"molecule": "S=c1[nH]c2ccccc2s1", "Potency": "inactive"}
{"molecule": "CNC(=O)[C@H]1O[C@@H](n2cnc3c(NCc4cccc(I)c4)ncnc32)[C@H](O)[C@@H]1O", "Potency": "inactive"}
{"molecule": "OC[C@H]1O[C@@H](n2cnc3c(Nc4ccccc4)ncnc32)[C@H](O)[C@@H]1O", "Potency": "inactive"}
{"molecule": "CN(C)CCCO[C@@H]1[C@H]2OC(C)(C)O[C@H]2O[C@@H]1[C@H](O)CO", "Potency": "inactive"}
{"molecule": "N=C1N=C(N)c2cc3ccccc3cc21", "Potency": "inactive"}
{"molecule": "C=CCCCCCCCCC(=O)O", "Potency": "inactive"}
{"molecule": "O=C(O)/C=C/C(O)c1ccc(Cl)cc1", "note": "(stereo not given)", "Potency": "inactive"}
